Holding throughout (assay): peptide microarray binding signal (635 nm), min-max normalized on array (fraction of array maximum); higher = stronger binding
Holding throughout (settings): peptide region: H3 11-23

Test [1] has as its target T1, HaloTag-ATRX ADD domain (163-292).
T1 chain: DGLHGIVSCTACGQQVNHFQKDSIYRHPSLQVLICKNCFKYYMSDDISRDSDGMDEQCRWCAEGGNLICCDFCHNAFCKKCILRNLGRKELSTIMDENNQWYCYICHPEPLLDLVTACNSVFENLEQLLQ
The procedure, abridged: (§1)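 Arrays carried histone 13-mer peptide–cellulose conjugates printed in triplicate on nitrocellulose alongside a Cy3 tracer. After overnight blocking at 4°C, they were incubated for 1 h at 4°C with biotin-labelled HaloTag reader fusions (10 nM to 1 μM) plus streptavidin-Alexa Fluor 647, or with rabbit histone antibodies (1:10,000 to 1:2,000) plus anti-rabbit Alexa 647. Scanning on an Axon GenePix 4000B used 635 nm for signal and 532 nm for misprints. The binding signal reported is each triplicate's mean spot intensity after per-library min-max scaling.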

The target of test [2] is HaloTag-ING2 PHD (mouse Ing2 200-280). The procedure, abridged: as §1
In test [3] the target is anti-H3K4me3 antibody ab8580. The procedure, abridged: as §1
For test [4], the target named is anti-H3K9me3 antibody ab8898. The procedure, abridged:
as §1

[5] abbreviates: peptide modifications: H3K14me3 H3K18me2, binder concentration: 1:2,000 dilution.
The mark [6] stands for this setting: peptide modifications: H3K14me3 H3K18me2, binder concentration: 1:10,000 dilution.
Where [7] appears, read: peptide modifications: H3K14me2 H3R17me2s, binder concentration: 1:2,000 dilution.
[8] abbreviates: peptide modifications: H3K14me2 H3R17me2s, binder concentration: 1:10,000 dilution.
[9] abbreviates: peptide modifications: H3K14me3 H3K18me1, binder concentration: 1:2,000 dilution.
Where [10] appears, read: peptide modifications: H3K14me3 H3K18me1, binder concentration: 1:10,000 dilution.
Where [11] appears, read: peptide modifications: H3K14me2 H3K18me2, binder concentration: 1:2,000 dilution.
The mark [12] stands for this setting: peptide modifications: H3K14me2 H3K18me2, binder concentration: 1:10,000 dilution.
[13] abbreviates: peptide modifications: H3K14me2 H3K18me3, binder concentration: 1:2,000 dilution.
[14] abbreviates: peptide modifications: H3K14me2 H3K18me3, binder concentration: 1:10,000 dilution.
Where [15] appears, read: peptide modifications: H3K14me2 H3R17cit, binder concentration: 1:2,000 dilution.
[16] abbreviates: peptide modifications: H3K14me2 H3R17cit, binder concentration: 1:10,000 dilution.
Where [17] appears, read: peptide modifications: H3K14me3 H3K18ac, binder concentration: 1:2,000 dilution.
Setting [18] is: peptide modifications: H3K14me3 H3K18ac, binder concentration: 1:10,000 dilution.
Where [19] appears, read: peptide modifications: H3K14me2 H3R17me2a, binder concentration: 1:2,000 dilution.
Where [20] appears, read: peptide modifications: H3K14me2 H3R17me2a, binder concentration: 1:10,000 dilution.
Setting [21] is: peptide modifications: H3K14me3, binder concentration: 1:2,000 dilution.
The mark [22] stands for this setting: peptide modifications: H3K14me3, binder concentration: 1:10,000 dilution.
The mark [23] stands for this setting: peptide modifications: H3K14me2 H3R17me1, binder concentration: 1:2,000 dilution.
Where [24] appears, read: peptide modifications: H3K14me2 H3R17me1, binder concentration: 1:10,000 dilution.

± gives the standard deviation.

On to TGGKAPRKQLATK [H3 11-23 T G G Kme3 A P R Kme2 Q L A T K], for which the “peptide microarray binding signal” value in test [1] (peptide modifications: H3K14me3 H3K18me2, binder concentration: 50 nM) came out at 0.0154 ± 0.00095; in test [1] (peptide modifications: H3K14me3 H3K18me2, binder concentration: 500 nM), 0.00933 ± 0.00068; in test [2] (peptide modifications: H3K14me3 H3K18me2, binder concentration: 10 nM), 0.0107 ± 0.0026; in test [2] (peptide modifications: H3K14me3 H3K18me2, binder concentration: 100 nM), 0.0194 ± 0.008; in test [3] (setting [5]), 0.0408 ± 0.02; in test [3] (setting [6]), 0.0276 ± 0.0038. The “peptide microarray binding signal” value came out at 0.0775 ± 0.0048 in test [4] (setting [5]) and 0.0328 ± 0.0026 in test [4] (setting [6]).
For TGGKAPRKQLATK [H3 11-23 T G G Kme2 A P Rme2s K Q L A T K], the “peptide microarray binding signal” value in test [1] (peptide modifications: H3K14me2 H3R17me2s, binder concentration: 50 nM) came to 0.00489 ± 0.00015; in test [1] (peptide modifications: H3K14me2 H3R17me2s, binder concentration: 500 nM), 0.0177 ± 0.0016; in test [2] (peptide modifications: H3K14me2 H3R17me2s, binder concentration: 10 nM), 0.0129 ± 0.0031; in test [2] (peptide modifications: H3K14me2 H3R17me2s, binder concentration: 100 nM), 0.00964 ± 0.0051; in test [3] (setting [7]), 0.00034 ± 1e-05; in test [3] (setting [8]), 0.0123 ± 0.0055. Further, the “peptide microarray binding signal” value worked out at 0.00669 ± 0.0021 in test [4] (setting [7]) and 0.00726 ± 0.0002 in test [4] (setting [8]).
As to TGGKAPRKQLATK [H3 11-23 T G G Kme3 A P R Kme Q L A T K], the “peptide microarray binding signal” value in test [1] (peptide modifications: H3K14me3 H3K18me1, binder concentration: 50 nM) amounted to 0.00624 ± 0.00027; in test [1] (peptide modifications: H3K14me3 H3K18me1, binder concentration: 500 nM), 0.0127 ± 0.00063; in test [2] (peptide modifications: H3K14me3 H3K18me1, binder concentration: 10 nM) it was 0.0189 ± 0.00082; in test [2] (peptide modifications: H3K14me3 H3K18me1, binder concentration: 100 nM), 0.0235 ± 0.0053; in test [3] (setting [9]) it was 0.0496 ± 0.0091; in test [3] (setting [10]), 0.0252 ± 0.0028. In addition, the “peptide microarray binding signal” value in test [4] (setting [9]) worked out at 0.0621 ± 0.0077; in test [4] (setting [10]), 0.0203 ± 0.0028.
Take TGGKAPRKQLATK [H3 11-23 T G G Kme2 A P R Kme2 Q L A T K]: the “peptide microarray binding signal” value amounted to 0.00868 ± 0.00041 in test [1] (peptide modifications: H3K14me2 H3K18me2, binder concentration: 50 nM); 0.0137 ± 0.0018 in test [1] (peptide modifications: H3K14me2 H3K18me2, binder concentration: 500 nM); 0.00555 ± 0.00016 in test [2] (peptide modifications: H3K14me2 H3K18me2, binder concentration: 10 nM); 0.0111 ± 0.00051 in test [2] (peptide modifications: H3K14me2 H3K18me2, binder concentration: 100 nM); 0.0136 ± 0.0033 in test [3] (setting [11]); 0.0097 ± 0.0018 in test [3] (setting [12]). Moreover, the “peptide microarray binding signal” value in test [4] (setting [11]) amounted to 0.00616 ± 0.00078; in test [4] (setting [12]) it was 0.00536 ± 0.00032.
As for TGGKAPRKQLATK [H3 11-23 T G G Kme2 A P R Kme3 Q L A T K], the “peptide microarray binding signal” value in test [1] (peptide modifications: H3K14me2 H3K18me3, binder concentration: 50 nM) was 0.00646 ± 0.00024; in test [1] (peptide modifications: H3K14me2 H3K18me3, binder concentration: 500 nM), 0.009572 ± 8e-05; in test [2] (peptide modifications: H3K14me2 H3K18me3, binder concentration: 10 nM), 0.00859 ± 0.00099; in test [2] (peptide modifications: H3K14me2 H3K18me3, binder concentration: 100 nM), 0.0188 ± 0.0022; in test [3] (setting [13]), 0.54 ± 0.11; in test [3] (setting [14]) it was 0.4 ± 0.12. In addition, the “peptide microarray binding signal” value turned out to be 0.0567 ± 0.005 in test [4] (setting [13]) and 0.0291 ± 0.002 in test [4] (setting [14]).
TGGKAPRKQLATK [H3 11-23 T G G Kme2 A P Rcit K Q L A T K]: the “peptide microarray binding signal” value in test [1] (peptide modifications: H3K14me2 H3R17cit, binder concentration: 50 nM) worked out at 0.00455 ± 0.00063; in test [1] (peptide modifications: H3K14me2 H3R17cit, binder concentration: 500 nM), 0.0129 ± 0.0034; in test [2] (peptide modifications: H3K14me2 H3R17cit, binder concentration: 10 nM), 0.0106 ± 0.0018; in test [2] (peptide modifications: H3K14me2 H3R17cit, binder concentration: 100 nM) it was 0.0185 ± 0.002; in test [3] (setting [15]) it was 0.00051 ± 4e-05; in test [3] (setting [16]) it was 0.0016 ± 4.6e-05. Moreover, the “peptide microarray binding signal” value in test [4] (setting [15]) was 0.00488 ± 0.0014; in test [4] (setting [16]), 0.00398 ± 0.00058.
For TGGKAPRKQLATK [H3 11-23 T G G Kme3 A P R Kac Q L A T K], the “peptide microarray binding signal” value in test [1] (peptide modifications: H3K14me3 H3K18ac, binder concentration: 50 nM) is 0.00646 ± 0.00042; in test [1] (peptide modifications: H3K14me3 H3K18ac, binder concentration: 500 nM), 0.0102 ± 0.00058; in test [2] (peptide modifications: H3K14me3 H3K18ac, binder concentration: 10 nM) it was 0.0146 ± 0.00098; in test [2] (peptide modifications: H3K14me3 H3K18ac, binder concentration: 100 nM) it was 0.032 ± 0.004; in test [3] (setting [17]) it was 0.06 ± 0.018; in test [3] (setting [18]) it was 0.0259 ± 0.0059. Further, the figures for the “peptide microarray binding signal” value in test [4] (setting [17]) and in test [4] (setting [18]) were 0.0686 ± 0.018 and 0.0246 ± 0.0023, respectively.
As for TGGKAPRKQLATK [H3 11-23 T G G Kme2 A P Rme2a K Q L A T K], the “peptide microarray binding signal” value in test [1] (peptide modifications: H3K14me2 H3R17me2a, binder concentration: 50 nM) was 0.00561 ± 0.00083; in test [1] (peptide modifications: H3K14me2 H3R17me2a, binder concentration: 500 nM) it was 0.00867 ± 0.00039; in test [2] (peptide modifications: H3K14me2 H3R17me2a, binder concentration: 10 nM), 0.00686 ± 0.00028; in test [2] (peptide modifications: H3K14me2 H3R17me2a, binder concentration: 100 nM), 0.00893 ± 0.00059; in test [3] (setting [19]), 0.00351 ± 0.00056; in test [3] (setting [20]) it was 0.00434 ± 0.00045. Also, the results for the “peptide microarray binding signal” value in test [4] (setting [19]) and in test [4] (setting [20]) were 0.00379 ± 0.00076 and 0.00306 ± 0.00024, respectively.
As to TGGKAPRKQLATK [H3 11-23 T G G Kme3 A P R K Q L A T K], the “peptide microarray binding signal” value in test [1] (peptide modifications: H3K14me3, binder concentration: 50 nM) stood at 0.00567 ± 0.0004; in test [1] (peptide modifications: H3K14me3, binder concentration: 500 nM), 0.017 ± 0.0053; in test [2] (peptide modifications: H3K14me3, binder concentration: 10 nM), 0.0115 ± 0.0029; in test [2] (peptide modifications: H3K14me3, binder concentration: 100 nM), 0.0106 ± 0.0035; in test [3] (setting [21]), 0.0134 ± 0.0088; in test [3] (setting [22]), 0.0221 ± 0.0092. For the same molecule, the “peptide microarray binding signal” value was determined as 0.062 ± 0.022 in test [4] (setting [21]) and 0.0336 ± 0.0081 in test [4] (setting [22]).
In the case of TGGKAPRKQLATK [H3 11-23 T G G Kme2 A P Rme K Q L A T K], the “peptide microarray binding signal” value came to 0.00417 ± 0.00015 in test [1] (peptide modifications: H3K14me2 H3R17me1, binder concentration: 50 nM); 0.0101 ± 0.00014 in test [1] (peptide modifications: H3K14me2 H3R17me1, binder concentration: 500 nM); 0.00483 ± 0.00017 in test [2] (peptide modifications: H3K14me2 H3R17me1, binder concentration: 10 nM); 0.00843 ± 0.0018 in test [2] (peptide modifications: H3K14me2 H3R17me1, binder concentration: 100 nM); 0.00376 ± 0.0005 in test [3] (setting [23]); 0.00211 ± 8.9e-05 in test [3] (setting [24]). Further, the “peptide microarray binding signal” value in test [4] (setting [23]) is 0.00378 ± 0.00014; in test [4] (setting [24]) it was 0.00288 ± 8.6e-05.
